Test results reported in ChEMBL document CHEMBL3988442, “University of Dundee, Small-Polar-MMV Screening Library” (2021).
The whole screen tested about 69,000 compounds, of which about 1,000 (1.4%) showed an effect of 50% or more. The list comes from a sample in which strong results are over-represented; it also holds similar structures and randomly drawn compounds.

Test system: Leishmania donovani
Assay: Leishmania intramacrophage assay
Assay type: functional, organism-based
Set-up: scale not given: in the data most compounds retested in dose-response had high values

SMILES	Percent Effect (30.3 µM, […]) [%]	Percent Effect (30 µM, 30.03 µM) [%]
O=C(O)C(F)(F)F.O=C(O)C(F)(F)F.c1cncc(OC[C@]23COC[C@H]2CN(C2CCC2)C3)c1	24.17	
CCc1ncc(CN(CCc2ccccc2)Cc2cccs2)cn1.O=C(O)CC(O)(CC(=O)O)C(=O)O	-1.419	
Cc1c(C2N3C[C@]4(C)CN2C[C@](C)(C3)C4=O)[nH]c(=O)[nH]c1=O (stereo not given in full)	18.9	
CCCn1cc(C(=O)NCCCC(N)=O)c2ccccc21	41.21	
COc1ncccc1CN1C[C@H]2CCN(C(C)C)C[C@H]2C1.O=C(O)C(F)(F)F.O=C(O)C(F)(F)F	-4.656	
CC(=O)Nc1cccc(-c2ccccc2CCN)c1	-35.33	
Cc1nc(C2(NCc3cccc(F)c3F)CCCCC2)no1	15.79	
Fc1cnc(N2CCCC3(CN(Cc4cccs4)CCO3)C2)nc1.O=C(O)C(F)(F)F (stereo not given)	-13.69	
Cc1cc(CN2CC[C@H]3C[C@@H](c4nccs4)O[C@@H]3C2)no1	12.1	
CNC(=O)[C@@H]1[C@H]2CNCCN2C[C@H]1c1ccccc1	3	
CCS(=O)(=O)N1CCc2c(COCCN(C)C)cncc2C1.O=C(O)C(F)(F)F.O=C(O)C(F)(F)F	30.88	
Cc1cc(CN2C[C@@H]3COC[C@]3(CN(C)C)C2)no1.O=C(O)C(F)(F)F.O=C(O)C(F)(F)F		-27.07
CC(C)NC(=O)[C@H]1C[C@H]2NCCO[C@@H]2C1	20.26	
Cl.O=C(N[C@H]1CN[C@H]2CCCO[C@H]21)c1cscn1		25.22
O=C(Nc1cccnc1)[C@H]1C[C@H]2OCC[C@H]2N(CC2CC2)C1.O=C(O)C(F)(F)F.O=C(O)C(F)(F)F	5.172	
Cl.NC(CC1CCCCC1)c1ccccc1 (stereo not given)	68.07	
COc1ncccc1CN1C[C@H]2CCN(c3ncccn3)C[C@H]2C1.O=C(O)C(F)(F)F	28.82	
CC(N)Cc1ccccc1Sc1ccc(O)cc1.CC(N)Cc1ccccc1Sc1ccc(O)cc1.O=C(O)C(=O)O (stereo not given)	78.04	
Cl.Cl.NC[C@H]1[C@H]2CN(Cc3ccccc3)C[C@@H]12		3.608
CC(C)NC(=O)[C@@H]1C[C@H]2NCC[C@H]2O1.Cl	56.79	

SMILES	Percent Effect (30.3 µM, […]) [%]	Percent Effect (30 µM, 30.03 µM) [%]
O=C(C[C@@H]1COC[C@H]2CN(CC3CC3)C[C@@H]12)NCc1cccnc1.O=C(O)C(F)(F)F.O=C(O)C(F)(F)F	54.71	
O=C(C1CCOC1)N1CCC2(CCNCC2)C1 (stereo not given)	11.74	
COCC1CC2(CCN(c3cc(OC)ncn3)CC2)CN1C(C)C.O=C(O)C(F)(F)F (stereo not given)	17.84	
CCOc1ccc(-c2cc(CCN)ccc2OC)cc1	-5.145	
Cc1ccc(N2CCO[C@H]3CN(Cc4ccncc4)C[C@H]32)nn1.O=C(O)C(F)(F)F.O=C(O)C(F)(F)F.O=C(O)C(F)(F)F		16.14
Cc1ccc(CN2CCC3(CC2)C(=O)Nc2ccccc23)s1.O=C(O)C(F)(F)F	7.529	
Cn1nc(CN2CCCCC(N)C2)c2c(Cl)cccc21 (stereo not given)	74.89	
Fc1ccccc1CN1C[C@@H]2OCCN(c3ncccn3)[C@@H]2C1	15.52	
Fc1cccc(CN2C[C@@H]3CN(c4ncccn4)C[C@@H]3C2)c1.O=C(O)C(F)(F)F.O=C(O)C(F)(F)F	8.696	
O=C(O)C(F)(F)F.c1cnc(N2CCC3(CCCN(CC4CC4)C3)CC2)nc1	32.8	
O=C(O)C(F)(F)F.O=C(O)C(F)(F)F.O=C(c1ccco1)N1CCN2C[C@H](OCc3cccnc3)C[C@H]2C1	15.93	
O=C(O)C(F)(F)F.O=C(O)C(F)(F)F.c1cncc(CN2CC[C@H]3O[C@@H](COCC4CC4)CC[C@H]32)c1		39.71
Fc1cnc(N2CCCC3(CCN(Cc4ccoc4)C3)C2)nc1.O=C(O)C(F)(F)F.O=C(O)C(F)(F)F (stereo not given)	13.62	
Cc1nc(CO[C@@H]2CN(Cc3cccnc3)[C@@H]3COC[C@@H]32)cs1.O=C(O)C(F)(F)F.O=C(O)C(F)(F)F	21.07	
c1ccc(CCN2C[C@@H]3OCCN(c4ncccn4)[C@@H]3C2)cc1	6.788	
CCc1c(C)[nH]c(C2(N)CCCC2)nc1=O.Cl	9.424	
CC(C)(C)NC(=O)CNc1ccc(C#N)c(C(F)(F)F)c1	3.3	
O=C(O)C(F)(F)F.O=C(O)C(F)(F)F.c1cnc(N2CCCC3(CCN(CC4CC4)C3)C2)nc1 (stereo not given)	29.01	
CCN1CCC2(CC1)C(=O)Nc1ccc(C(=O)NC)cc12.O=C(O)C(F)(F)F	1.318	
CN(C)c1nccc(N2CCO[C@H]3CN(Cc4ccco4)C[C@H]32)n1	57.89	
